The target in experiment [1] is Glutathione peroxidase 1 (Homo sapiens) (UniProt P07203). Briefly: Primary qHTS Assay for Inhibitors of Recombinant Selenoprotein Glutathione Peroxidase 1 (GPX1) (AID 1845191). For activity, negative = inhibition: % is set by controls: 0 for no effect and ±100 for the full control effect. Note: nearly all actives have a fitted effect of over 65% in size. The essentials: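 GR-coupled readout: NADPH consumption tracked by fluorescence, ex 340/em 450 nm, at t=0 and after 15 min at RT. Final mix 10 nM GPX1, 1 mM GSH, 0.5 mM CHP, 0.5 mM NADPH, 100 nM GR, 0.01% BSA, following 30 min enzyme–compound preincubation.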
Sequence of Glutathione peroxidase 1 (Homo sapiens) (P07203 whole entry, looked up): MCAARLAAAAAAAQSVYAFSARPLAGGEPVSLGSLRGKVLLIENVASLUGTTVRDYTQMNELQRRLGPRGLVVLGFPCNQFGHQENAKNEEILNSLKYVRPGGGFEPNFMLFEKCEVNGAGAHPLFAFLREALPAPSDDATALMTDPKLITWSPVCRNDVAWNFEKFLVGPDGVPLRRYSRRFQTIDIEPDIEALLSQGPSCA

Experiment [2] has as its target Phospholipid hydroperoxide glutathione peroxidase GPX4 (Homo sapiens) (UniProt P36969). Briefly: Primary qHTS Assay for Inhibitors of Recombinant Selenoprotein Glutathione Peroxidase 4 (GPX4) (AID 1845192). Note: nearly all actives have a fitted effect of over 65% in size. The essentials:
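Steps: GPX4 plus compound, 30 min RT; add GR/GSH/NADPH master mix; start with cumene hydroperoxide; read 340/450 nm fluorescence at 0 and 15 min. Finals were 200 nM GPX4, 1 mM GSH, 0.5 mM CHP, 0.5 mM NADPH, 100 nM GR.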

The target of experiment [3] is Luciferin 4-monooxygenase (Photinus pyralis) (UniProt P08659). Briefly: Primary firefly luciferase (FLuc) qHTS assay for identification of artifact compounds. (AID 1845220). Note: nearly all actives have a fitted effect of over 60% in size. The essentials:
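Titrated compounds were incubated 15 min at RT, protected from light, with luciferin and ATP at 10 uM; reaction started with 10 nM FLuc, luminescence imaged at 5 min, and concentration-response fitted by Hill equation.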

Experiment [4] in a line: Primary fluorescence-based thiol-reactive (MSTI) qHTS assay for identification of artifact compounds. (AID 1845221).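 For activity change, negative = thiol reactive: series mostly up to about 54 µM; thiol-reactive compounds lower the probe fluorescence signal.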 Note: nearly all actives have a fitted effect of over 65% in size. Note: potency is the fitted concentration of half-maximal effect. The gist of the method:
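Curve-fitted percent inhibition (4-parameter Hill) derived from fluorescence, Ex 525/Em 598 nm, scaled with Acetyl-MSTI and MSTI; 1 h incubation at room temperature.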

Experiment [5] has as its system Nanoluciferase (engineered Oplophorus gracilirostris luciferase). Briefly: Primary Nanoluciferase (NLuc) qHTS assay for identification of artifact compounds. (AID 1845222).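 Note: NLuc secreted into diluted conditioned medium of S16 cells; series mostly up to about 54 µM; 0% = DMSO and -100% = no enzyme.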 The essentials: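 qHTS format, against NLuc in S16 cell-conditioned medium. Nano-Glo substrate 1:100 was added after 15 min at room temperature. Luminescence was taken after a further 5 min.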

Experiment [6] in a line: Viability counterscreen for agonist of constitutive androstane receptor (CAR) against the NCATS DSHEA and TCM libraries (AID 1794838). Note: 0% is about no effect. The gist of the method: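 Viability by CellTiter-Fluor fluorescence, 405/540 nm, after 1 h at 37C. HepG2-CYP2B6-hCAR cells were exposed 24 h to test substances in presence of 0.75 uM PK11195 (final).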
Experiment [7] concerns the target Nuclear receptor subfamily 1 group I member 3 (Homo sapiens) (UniProt Q14994). Briefly: Primary qHTS for agonist of constitutive androstane receptor (CAR) against the NCATS DSHEA and TCM libraries (AID 1794839).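 Note: HepG2 cells expressing human CAR with a CYP2B6 reporter plus PK11195 antagonist; 0% is about no effect.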 The essentials: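 Luminescence from ONE-Glo luciferase was the agonist read-out in HepG2-CYP2B6-hCAR cells exposed 24 h to test substances. Wells also held the CAR antagonist PK11195 at 0.75 µM final. Viability was by CellTiter-Fluor fluorescence.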

Experiment [8] is described as follows: HepG2 viability counterscreen (readout 2: ATP content) against the NCATS DSHEA and TCM libraries (AID 1794840). Note: 0% is about no effect. The essentials: (§1)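 1,000 HepG2 cells/well, 4 h attach; compounds ~24 h, 37C/5% CO2. Readout 1: GF-AFC 25 uM final, 30 min, fluorescence 380/510 nm. Readout 2: CellTiter-Glo, 30 min RT, luminescence.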
Experiment [9] is described as follows: HepG2 viability counterscreen (readout 1: protease activity) against the NCATS DSHEA and TCM libraries (AID 1794841).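 Note: cells exposed to compounds for about 24 h before the protease read; 0% is about no effect.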 The essentials:
as §1

Experiment [10] in a line: Primary redox qHTS assay for identification of artifact compounds. (AID 1845223).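 Note: 0% = DMSO and 100% = reference compound.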 The gist of the method:
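Redox-cycling detection via DTT (250 uM final) oxidation coupled to Amplex Red (25 uM)/HRP (250 mU/mL) in HBSS. 15 min preincubation plus 30 min after DTT, room temperature. Ex/Em 525/598 nm; 4-parameter Hill fit against DMSO and 10 uM DA3003.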

In experiment [11] the target is Cytochrome P450 3A4 (Homo sapiens) (UniProt P08684). Briefly: qHTS for inhibitors of CYP3A4 against the NCATS DSHEA and TCM libraries (AID 1919971). Note: potency is the fitted concentration of half-maximal effect. The gist of the method: (§2)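 Substances were tested against enzyme with a pro-luciferin substrate; minus-enzyme wells served as background. After NADPH-initiated oxidation (30-45 min, RT), light was generated with P450-Glo reagent.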
Sequence of Cytochrome P450 3A4 (Homo sapiens) (P08684 whole entry, looked up): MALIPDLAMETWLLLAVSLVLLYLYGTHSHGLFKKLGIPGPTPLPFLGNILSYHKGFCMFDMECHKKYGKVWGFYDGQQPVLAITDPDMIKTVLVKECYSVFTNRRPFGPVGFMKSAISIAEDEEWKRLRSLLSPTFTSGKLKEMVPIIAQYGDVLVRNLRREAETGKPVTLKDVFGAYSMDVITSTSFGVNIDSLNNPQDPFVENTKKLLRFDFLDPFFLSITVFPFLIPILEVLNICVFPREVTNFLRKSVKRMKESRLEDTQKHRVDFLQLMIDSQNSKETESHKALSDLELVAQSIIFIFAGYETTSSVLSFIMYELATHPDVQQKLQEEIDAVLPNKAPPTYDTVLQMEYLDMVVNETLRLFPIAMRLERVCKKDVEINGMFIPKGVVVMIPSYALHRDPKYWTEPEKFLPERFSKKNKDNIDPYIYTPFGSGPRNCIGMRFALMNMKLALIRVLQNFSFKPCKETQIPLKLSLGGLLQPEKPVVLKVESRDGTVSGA

Experiment [12] has as its target Cytochrome P450 2D6 (Homo sapiens) (UniProt P10635). Briefly: qHTS for inhibitors of CYP2D6 against the NCATS DSHEA and TCM libraries (AID 1919972). Note: % is set by controls: 0 for no effect and ±100 for the full control effect. The gist of the method:
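qHTS, concentration–response format with most substances from 19.5 nM. CYP2D6 + pro-luciferin substrate, 15 min with compound, then 1x NADPH regen, 30–45 min RT dark. Glo detection 30 min, luminescence. Quinidine control.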

Experiment [13] addresses Cytochrome P450 2C9 (Homo sapiens) (UniProt P11712). Briefly: qHTS for inhibitors of CYP2C9 against the NCATS DSHEA and TCM libraries (AID 1919973). Note: potency is the fitted concentration of half-maximal effect. The essentials: as §2
The target of experiment [14] is Cytochrome P450 2C19 (Homo sapiens) (UniProt P33261). Briefly: qHTS for inhibitors of CYP2C19 against the NCATS DSHEA and TCM libraries (AID 1919974).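 Note: luminescence from luciferin released by CYP2C19 oxidation of a pro-luciferin substrate; potency is the fitted concentration of half-maximal effect.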 The essentials: as §2
Sequence of Cytochrome P450 2C19 (Homo sapiens) (P33261 whole entry, looked up): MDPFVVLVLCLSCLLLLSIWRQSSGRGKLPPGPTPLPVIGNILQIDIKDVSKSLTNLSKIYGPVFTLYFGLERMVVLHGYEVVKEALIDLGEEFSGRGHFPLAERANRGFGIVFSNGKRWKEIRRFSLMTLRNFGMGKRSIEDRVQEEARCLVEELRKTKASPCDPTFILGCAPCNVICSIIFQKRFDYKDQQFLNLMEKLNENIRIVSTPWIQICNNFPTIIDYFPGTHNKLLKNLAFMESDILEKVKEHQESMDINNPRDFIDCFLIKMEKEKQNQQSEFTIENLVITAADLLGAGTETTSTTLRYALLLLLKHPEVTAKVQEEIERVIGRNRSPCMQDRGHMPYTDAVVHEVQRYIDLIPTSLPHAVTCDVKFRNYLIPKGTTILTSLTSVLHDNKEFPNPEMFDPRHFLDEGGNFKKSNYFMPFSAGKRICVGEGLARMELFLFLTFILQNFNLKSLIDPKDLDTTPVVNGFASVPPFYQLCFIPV
Experiment [15] can be described thus: KB-3-1 P-gp reporter qHTS against the NCATS DSHEA and TCM libraries (AID 1919975). Note: 0% is about no effect. The gist of the method:
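CellTiter-Glo luminescence viability readout; KB-3-1 parental cells, 500/well, attached ~4 h, then compound for ~72 h, 37C, 5% CO2. Bortezomib intraplate control.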

Experiment [16] concerns the target Cytochrome P450 1A2 (Homo sapiens) (UniProt P05177). Briefly: qHTS for inhibitors of CYPIA2 against the NCATS DSHEA and TCM libraries (AID 1919976). Note: potency is the fitted concentration of half-maximal effect. The gist of the method:
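Luminescence read-out: pro-luciferin converted to D-luciferin by CYP1A2, detected with P450-Glo reagent after 30 min RT. Enzyme plus substrate got compounds for 15 min RT; NADPH regeneration solution (final 1x) started a 30-45 min reaction, light-protected.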

A short description of experiment [17]: qHTS Counterscreen for compound interference against the NCATS DSHEA and TCM libraries (AID 1919978).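 Note: compounds preincubated with 1 µM D-luciferin or buffer before detection reagent; % of control where 0% means no effect.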 As to conditions: firefly luciferase detection reagent interference, luminescence. The essentials:
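Luminescence counterscreen for detection-kit interference: compounds at 19.5 nM–39.8 uM final, 15 min RT with 1 uM D-luciferin or buffer only; detection reagent added, 30 min RT, then read.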

The nature of experiment [18]: Dual reporter qHTS for agonist of Pregnane X Receptor (hPXR) against the NCATS DSHEA and TCM libraries: Fluorescence readout (AID 1920058). Note: 0% is about no effect. The gist of the method:
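Fluorescence read-out for cell viability: CellTiter-Fluor, 1 h at 37 °C, Ex/Em 405/540 nm. This followed ~24 h treatment of hPXR-Luc HepG2 cells with substances in agonist mode.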

The target in experiment [19] is Nuclear receptor subfamily 1 group I member 2 (Homo sapiens) (UniProt O75469). Briefly: Dual reporter qHTS for agonist of Pregnane X Receptor (hPXR) against the NCATS DSHEA and TCM libraries: Luminescence readout (AID 1920059). Note: potency is the fitted concentration of half-maximal effect. The gist of the method: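 hPXR-Luc HepG2 cells, 2000/well in 5% charcoal-stripped FBS medium, attached 5 h, then exposed 24 h at 37C to compounds. Viability by CellTiter-Fluor, then luciferase luminescence with ONE-Glo.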
Sequence of Nuclear receptor subfamily 1 group I member 2 (Homo sapiens) (O75469 whole entry, looked up): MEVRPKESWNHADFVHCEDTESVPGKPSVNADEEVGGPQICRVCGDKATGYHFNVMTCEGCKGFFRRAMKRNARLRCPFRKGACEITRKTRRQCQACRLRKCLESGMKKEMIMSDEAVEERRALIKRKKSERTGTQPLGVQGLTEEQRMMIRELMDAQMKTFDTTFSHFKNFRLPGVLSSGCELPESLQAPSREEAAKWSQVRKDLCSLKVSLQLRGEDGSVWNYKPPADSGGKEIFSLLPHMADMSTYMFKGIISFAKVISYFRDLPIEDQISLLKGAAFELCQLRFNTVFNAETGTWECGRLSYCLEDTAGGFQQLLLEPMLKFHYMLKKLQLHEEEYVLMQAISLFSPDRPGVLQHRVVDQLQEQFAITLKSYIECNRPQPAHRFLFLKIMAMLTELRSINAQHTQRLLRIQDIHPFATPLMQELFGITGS

Experiment [20] has the same target. Briefly: Dual reporter qHTS for antagonist of Pregnane X Receptor (hPXR) against the NCATS DSHEA and TCM libraries: Luminescence Readout (AID 1920060).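 Note: HepG2 cells carrying hPXR luciferase reporter stimulated with rifampicin at 2 µM; 0% is about no effect.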 The essentials:
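HepG2 hPXR-Luc, 2000 cells/well, charcoal-stripped FBS medium; 5 h attach; RIF 2 uM final; 24 h 37C/5% CO2; CellTiter-Fluor 1 h, fluor 405/540; ONE-Glo 30 min RT, lum.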

Unmarked numbers belong to inactive results. Results filed as inconclusive are left out. Active and inactive are the calls of the source. Calls come from the whole dose curve; as a rule, active = well fitted curve in the direction sought with a large enough effect; inconclusive = small, poorly fitted or top-dose-only effect, or another doubt; inactive = no such curve, though single readings can be large; an effect the other way counts as inactive or inconclusive.

Sequence of Phospholipid hydroperoxide glutathione peroxidase GPX4 (Homo sapiens) (P36969 whole entry, looked up): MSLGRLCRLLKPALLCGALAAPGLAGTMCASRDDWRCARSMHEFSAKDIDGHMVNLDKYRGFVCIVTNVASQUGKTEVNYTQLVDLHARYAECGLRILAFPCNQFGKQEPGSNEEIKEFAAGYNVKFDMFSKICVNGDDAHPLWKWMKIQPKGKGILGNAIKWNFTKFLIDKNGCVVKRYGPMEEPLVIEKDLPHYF
Sequence of Nuclear receptor subfamily 1 group I member 3 (Homo sapiens) (Q14994 whole entry, looked up): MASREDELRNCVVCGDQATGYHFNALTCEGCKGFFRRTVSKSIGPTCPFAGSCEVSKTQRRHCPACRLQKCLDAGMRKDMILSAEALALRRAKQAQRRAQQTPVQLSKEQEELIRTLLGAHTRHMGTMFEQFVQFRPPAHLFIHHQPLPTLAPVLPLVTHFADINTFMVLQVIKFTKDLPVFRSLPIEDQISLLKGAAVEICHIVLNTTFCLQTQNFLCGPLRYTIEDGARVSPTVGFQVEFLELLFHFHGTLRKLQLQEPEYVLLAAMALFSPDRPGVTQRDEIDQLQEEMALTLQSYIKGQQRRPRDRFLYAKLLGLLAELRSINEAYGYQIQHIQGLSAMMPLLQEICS
Sequence of Cytochrome P450 2D6 (Homo sapiens) (P10635 whole entry, looked up): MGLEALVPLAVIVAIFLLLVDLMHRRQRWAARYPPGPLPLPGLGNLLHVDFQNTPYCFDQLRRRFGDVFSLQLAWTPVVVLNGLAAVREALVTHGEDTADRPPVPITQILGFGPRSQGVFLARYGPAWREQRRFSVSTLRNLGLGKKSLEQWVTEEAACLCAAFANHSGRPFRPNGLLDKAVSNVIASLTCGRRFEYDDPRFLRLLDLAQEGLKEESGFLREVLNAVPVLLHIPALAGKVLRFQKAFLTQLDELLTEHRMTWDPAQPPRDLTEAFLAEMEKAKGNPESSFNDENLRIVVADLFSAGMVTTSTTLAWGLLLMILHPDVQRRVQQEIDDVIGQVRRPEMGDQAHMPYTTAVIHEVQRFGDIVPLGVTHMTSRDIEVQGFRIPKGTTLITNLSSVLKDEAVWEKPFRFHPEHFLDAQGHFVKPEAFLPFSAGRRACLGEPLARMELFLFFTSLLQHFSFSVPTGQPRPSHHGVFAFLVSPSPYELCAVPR
Sequence of Cytochrome P450 2C9 (Homo sapiens) (P11712 whole entry, looked up): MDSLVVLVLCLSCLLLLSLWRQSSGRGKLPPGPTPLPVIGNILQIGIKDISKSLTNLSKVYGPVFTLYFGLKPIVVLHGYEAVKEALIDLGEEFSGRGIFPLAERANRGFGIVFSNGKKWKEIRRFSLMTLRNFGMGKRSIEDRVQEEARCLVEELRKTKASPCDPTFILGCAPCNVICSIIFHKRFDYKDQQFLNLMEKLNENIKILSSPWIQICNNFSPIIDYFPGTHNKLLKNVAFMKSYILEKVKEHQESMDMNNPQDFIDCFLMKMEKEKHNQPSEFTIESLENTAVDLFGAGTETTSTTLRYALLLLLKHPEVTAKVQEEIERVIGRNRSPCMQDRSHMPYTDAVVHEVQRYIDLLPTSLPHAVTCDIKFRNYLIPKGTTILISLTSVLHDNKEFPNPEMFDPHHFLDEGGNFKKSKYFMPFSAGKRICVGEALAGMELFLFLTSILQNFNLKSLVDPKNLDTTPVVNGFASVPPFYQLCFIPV
Sequence of Cytochrome P450 1A2 (Homo sapiens) (P05177 whole entry, looked up): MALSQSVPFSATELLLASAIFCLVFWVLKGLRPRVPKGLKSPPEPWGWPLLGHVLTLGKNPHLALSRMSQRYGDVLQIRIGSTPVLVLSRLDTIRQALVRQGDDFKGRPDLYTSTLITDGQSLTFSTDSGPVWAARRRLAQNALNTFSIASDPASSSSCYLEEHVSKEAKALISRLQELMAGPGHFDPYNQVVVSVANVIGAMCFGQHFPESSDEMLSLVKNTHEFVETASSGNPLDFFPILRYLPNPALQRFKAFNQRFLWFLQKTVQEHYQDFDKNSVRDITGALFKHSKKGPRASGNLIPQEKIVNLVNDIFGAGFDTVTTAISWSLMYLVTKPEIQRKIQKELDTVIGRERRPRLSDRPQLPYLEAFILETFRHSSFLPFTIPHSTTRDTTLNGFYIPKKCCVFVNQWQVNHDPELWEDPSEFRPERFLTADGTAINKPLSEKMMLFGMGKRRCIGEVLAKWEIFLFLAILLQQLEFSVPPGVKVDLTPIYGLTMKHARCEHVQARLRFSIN

Regarding `CC1=C2C[C@@]3(C)[C@@H](CCC[C@@H]3C)C[C@@]2(O)OC1=O`, the Potency entry in experiment [1], in experiment [2], in experiment [3], in [4] and in experiment [5] was “inactive” throughout.

Take `COc1cccc(OC)c1-c1ccc(C[C@H](NC(=O)c2c(Cl)cccc2Cl)C(=O)O)cc1`: the Potency result in experiment [1], in experiment [2], in experiment [3] and in [4] was “inactive” throughout.

As for `C=C(C)C1Cc2c(ccc3c2OCC(c2ccc(O)cc2O)C3)O1` (stereo unspecified), the Potency entry in [1], in experiment [2], in experiment [3], in [4] and in [5] was “inactive” throughout.

As for `CC(=O)O[C@@H]1C[C@@H](C)[C@](O)(CCC2=CC(=O)OC2)[C@@]2(C)CCCC(C)(C)C12` (stereo partly specified), the result in experiment [6], in [7], in [8], in experiment [9], in [12] and in experiment [15] was inactive. The result in experiment [18] and in [20] was inactive. Also, the Potency entry in [1], in experiment [2], in [3], in [4], in experiment [5] and in [10] was “inactive” in each case. The Potency is 4.47 µM (active) in experiment [11]; 8.91 µM (active) in experiment [13]; 2.82 µM (active) in [14]; 3.98 µM (active) in experiment [16]; 12.6 µM (active) in [19]. Further, the max response in experiment [17] was -1.72%.

Take `CC1(C)CC[C@]2(C(=O)O[C@@H]3O[C@H](CO[C@@H]4O[C@H](CO)[C@@H](O)[C@H](O)[C@H]4O)[C@@H](O)[C@H](O[C@@H]4O[C@H](CO)[C@@H](O)[C@H](O)[C@H]4O)[C@H]3O)[C@H](O)C[C@]3(C)C(=CCC4[C@@]5(C)CC[C@H](O[C@@H]6OC[C@@H](O)[C@H](O)[C@H]6O)[C@@](C)(C(=O)O)C5CC[C@]43C)[C@@H]2C1` (stereo partly specified): the Potency result in experiment [1] and in experiment [2] was “inactive” each time. Further, in experiment [3], the outcome is “inactive [at 11.6 µM]”. The activity change, negative = thiol reactive in experiment [4] was 59.1% [at 11.5 µM]. In addition, the activity, negative = inhibition in experiment [5] was -3.16% [at 11.6 µM].

In the case of `O=C(O)[C@H](Cc1ccccc1)Oc1ccc(-c2ccccc2)cc1`, the Potency entry in [1], in [2], in [3] and in experiment [4] was “inactive” in each case.

For `CC1=C(C)C(=O)OC(C(C)C2C(O)CC3C4C5OC5C5(O)CC(OC6OC(CO)C(OC7OC(C)C(O)C(O)C7O)C(O)C6O)CC(O)C5(C)C4CCC32C)C1` (stereo unspecified), the Potency entry in experiment [1], in [2], in experiment [3], in [4] and in [5] was “inactive” throughout.

As to `C=C1CCC2C(C)(C)CC(O)CC2(C)C1CCC(C)CC(=O)O` (stereo unspecified), the Potency result in experiment [1], in experiment [2], in experiment [3] and in experiment [5] was “inactive” each time. The Potency in experiment [4] is 18.5 µM (active).

As for `Cc1cccc(-c2nn3c(c2-c2ccnc4ccc(C(N)=O)cc24)CCC3)n1`, the Potency entry in [1], in [2], in experiment [3], in experiment [4] and in [5] was “inactive” each time.

As for `CC(C)=CCC(O)[C@](C)(O)C1[C@H](O)C[C@@]2(C)C3CC=C4C(C[C@H](O)[C@@H](O[C@@H]5O[C@H](CO)[C@@H](O)[C@H](O)[C@H]5O)C4(C)C)[C@]3(C)C(=O)C[C@]12C` (stereo partly specified), the Potency result in experiment [1], in experiment [2], in experiment [3], in experiment [4] and in experiment [5] was “inactive” in each case.

For the compound `C=C1C(=O)OC[C@H]2C(C(=O)O)=CC3CC(C)(C)C[C@@]132` (stereo partly specified), the Potency entry in experiment [1], in experiment [2], in experiment [3] and in experiment [5] was “inactive” each time. Also, the Potency in experiment [4] is 21.2 µM (active).

For `CC1(C)CC[C@]2(C(=O)O[C@@H]3O[C@H](CO[C@@H]4O[C@H](CO[C@@H]5O[C@H](CO)[C@H](O)[C@H](O)[C@H]5O)[C@@H](O)[C@H](O)[C@H]4O)[C@@H](O)[C@H](O[C@@H]4O[C@H](CO)[C@@H](O)[C@H](O)[C@H]4O)[C@H]3O)[C@H](O)C[C@]3(C)C(=CCC4[C@@]5(C)CC[C@H](O[C@@H]6OC[C@@H](O)[C@H](O)[C@H]6O)[C@@](C)(C(=O)O)C5CC[C@]43C)[C@@H]2C1` (stereo partly specified), the Potency result in experiment [1] and in experiment [2] was “inactive” in each case. Further, the outcome in experiment [3] was “inactive [at 11.6 µM]”. Besides, the activity change, negative = thiol reactive in experiment [4] was 27.9% [at 11.5 µM]. Moreover, the activity, negative = inhibition in experiment [5] is -3.7% [at 11.6 µM].

In the case of `O=C1OC(c2ccc(O)cc2)C(O)=C1Cc1ccccc1` (stereo unspecified), the Potency result in experiment [1], in [2] and in experiment [3] was “inactive” each time.

Turning to `C=C1CC[C@@]2(OC1)O[C@H]1CC3[C@@H]4CC=C5C[C@@H](O)C[C@@H](O[C@@H]6OC[C@H](O)[C@H](O)[C@H]6O[C@@H]6O[C@@H](C)[C@H](O)[C@@H](O)[C@H]6O)[C@]5(C)C4CC[C@]3(C)[C@H]1[C@@H]2C` (stereo partly specified), the Potency result in experiment [1], in experiment [2], in experiment [3], in experiment [4] and in experiment [5] was “inactive” throughout.

Turning to `CO[C@H]1c2cc(C(C)C)c(O)c(O)c2[C@@]23CCCC(C)(C)C2[C@@H]1OC3=O` (stereo partly specified), the Potency entry in experiment [1], in experiment [2], in experiment [3] and in experiment [5] was “inactive” throughout. Besides, in [4], the Potency was 1.47 µM (active).

As for `C[C@@H]1CCC2C(C)(C)[C@H](O)[C@H](O)C[C@]2(C)[C@@]12Cc1c(O)cc3c(c1O2)CN(CCCC(=O)O)C3=O` (stereo partly specified), the Potency result in experiment [1], in experiment [2], in [3], in experiment [4] and in [5] was “inactive” each time.

The values are drawn from PubChem BioAssay (NCATS).
